# Measured values: PubChem BioAssay (NCI)
# Several values for one entry are separate records, joined by “and”; a condition that tells them apart may be missing. Equal values may be shown once. This is part of a sample that, as a whole, favours compounds with a hit. Of some 83,000 tested, about 20% had one in any assay.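 Note: values are percent growth. 100 is the growth of untreated cells, values between 100 and 0 indicate rising inhibition; between -100 and 0 indicates cell death.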 Activity calls are given as the source filed them. The calls were made as follows: active = growth percent below 10; inactive = the rest.
# Columns and labels:
# Assay in all cases: NCI-60 one-dose screen, 48 h (100 = growth as untreated, 0 = no growth, -100 = all killed)
# HCT-15 colon = details: 10 µM unless noted
# HT29 colon = details: 10 µM unless noted
# SNB-75 CNS = details: 10 µM unless noted
# U251 CNS = details: 10 µM unless noted
# PC-3 prostate = details: 10 µM unless noted
# SK-MEL-5 melanoma = details: 10 µM unless noted
# UACC-62 melanoma = details: 10 µM unless noted
# LOX IMVI melanoma = details: 10 µM
# SK-MEL-28 melanoma = details: 10 µM unless noted
# SNB-19 CNS = details: 10 µM unless noted
SMILES,growth (HCT-15 colon),growth (HT29 colon),growth (SNB-75 CNS),growth (U251 CNS),growth (PC-3 prostate),growth (SK-MEL-5 melanoma),growth (UACC-62 melanoma),growth (LOX IMVI melanoma),growth (SK-MEL-28 melanoma),growth (SNB-19 CNS)
CCCCCCCCC(=O)OCCCC(CCC(CCC1CCCO1)OC(=O)CCCCCCCC)OC(=O)CCCCCCCC (stereo not given),103% (inactive),93% (inactive),93.8% (inactive),106% (inactive),85.1% (inactive),102% (inactive),88.2% (inactive),98.6% (inactive),102% (inactive),–
C1=C(c2ccccc2)c2ccccc2C1,87.6% (inactive),105% (inactive),90.9% (inactive),108% (inactive),82.6% (inactive),108% (inactive),–,89.7% (inactive),–,–
O=C1CSC(=S)N1Cc1cccnc1,58.3% (inactive),–,83.3% (inactive),–,85.1% (inactive),99.8% (inactive),87.6% (inactive),17.5% (inactive),–,110% (inactive)
COc1ccc(Nc2nc3ccc(C(F)(F)F)cc3nc2C(=O)O)cc1,–,–,–,–,–,–,-46.2% [100 µM] (active) and -91.5% [100 µM] (active),–,–,–
O=[N+]([O-])c1ccc(C(Br)c2ccc([N+](=O)[O-])cc2)cc1,57.8% (inactive),72.7% (inactive),–,–,61.8% (inactive),68.1% (inactive),79.5% (inactive),-40.1% (active),105% (inactive),106% (inactive)
O=C(Cc1nc2cc(Cl)c(Cl)cc2nc1CC(=O)c1cccnc1)c1cccnc1,57.2% (inactive),71.6% (inactive),88.4% (inactive),–,70.2% (inactive),81.7% (inactive),71.4% (inactive),65.4% (inactive),87.1% (inactive),–
CCCCCCCCCCCC[S+](C)CC(=O)[O-] (stereo not given),84.6% (inactive),44.7% (inactive),29.7% (inactive),–,25% (inactive),-62.3% (active),31.8% (inactive),32.9% (inactive),62.9% (inactive),–
O=C(CCc1ccccc1)ON1C(=S)NC(c2ccccc2)(c2ccccc2)C1=S,–,–,–,–,–,–,-47.5% [100 µM] (active) and -5.8% [100 µM] (active),–,–,–
O=[N+]([O-])c1ccc([I+]c2ccccc2)cc1,62.1% (inactive),-55.8% (active),–,-97.1% (active),62.3% (inactive),-29.5% (active),-17.6% (active),-81.9% (active),-76.8% (active),-70.9% (active)
CC(C)(C)c1ccc(O)c(-c2ccccc2)c1,102% (inactive),107% (inactive),–,96.3% (inactive),95.2% (inactive),116% (inactive),103% (inactive),103% (inactive),119% (inactive),121% (inactive)
Nc1cc(-c2ccccc2)ccc1O,93.3% (inactive),–,105% (inactive),101% (inactive),–,118% (inactive),88% (inactive),90% (inactive),93.3% (inactive),98.5% (inactive)
NNc1cccc([N+](=O)[O-])c1,101% (inactive),99.6% (inactive),–,89% (inactive),86.4% (inactive),109% (inactive),77.2% (inactive),76.6% (inactive),115% (inactive),107% (inactive)
CCOc1cc(F)c([N+](=O)[O-])cc1[N+](=O)[O-],–,2.66% (active),64.5% (inactive),29.6% (inactive),66.4% (inactive),76.7% (inactive),78.2% (inactive),-44% (active),70.1% (inactive),92.2% (inactive)
O=C(O)CCCOc1cc(-c2ccccc2F)nc2cc3c(cc12)OCO3,–,–,–,–,–,–,11.6% [100 µM] (inactive) and -54.7% [100 µM] (active),–,–,–
Cc1cc(N/N=C/c2ccccn2)nc2ccccc12,–,20.3% (inactive),30.8% (inactive),4.92% (active),28.3% (inactive),-43.7% (active),-46.5% (active),4.97% (active),18.1% (inactive),24.6% (inactive)
O=[N+]([O-])c1ccc2c(c1)Cc1ccccc1-2,91% (inactive),–,88.9% (inactive),90.9% (inactive),96.7% (inactive),97.7% (inactive),91.6% (inactive),100% (inactive),110% (inactive),94.9% (inactive)

SMILES,growth (HCT-15 colon),growth (HT29 colon),growth (SNB-75 CNS),growth (U251 CNS),growth (PC-3 prostate),growth (SK-MEL-5 melanoma),growth (UACC-62 melanoma),growth (LOX IMVI melanoma),growth (SK-MEL-28 melanoma),growth (SNB-19 CNS)
CCCCCCCCc1cc(Cl)c(O)c(Cl)c1,115% (inactive),–,98.4% (inactive),101% (inactive),89.9% (inactive),108% (inactive),99.5% (inactive),95.6% (inactive),112% (inactive),93.2% (inactive)
N#CCc1cccc2ccccc12,100% (inactive),96% (inactive),–,108% (inactive),90.9% (inactive),104% (inactive),111% (inactive),108% (inactive),94.7% (inactive),110% (inactive)
COc1cccc2c1C(=O)c1c(O)c3c(c(O)c1C2=O)C[C@@](O)(C(=O)CO)C[C@@H]3OC1CC(OC(C)=O)C(OC(C)=O)C(C)O1 (stereo not given in full),–,-59% (active),-30.9% (active),–,5.51% (active),-100% (active),-87.8% (active),-75.4% (active),-8.16% (active),-8.8% (active)
CCCOS(=O)(=O)c1ccccc1,102% (inactive),110% (inactive),–,106% (inactive),92.1% (inactive),112% (inactive),102% (inactive),103% (inactive),122% (inactive),103% (inactive)
C(=N\Nc1ccc2ccccc2n1)/c1ccccn1,28.5% (inactive),32.1% (inactive),–,10.1% (inactive),45.1% (inactive),-10.8% (active),-14.4% (active),15.1% (inactive),–,21.3% (inactive)
CC1=C(Cl)C[C@@H](/C(C)=C\Cl)O[C@@]1(O)C(Br)Br,–,–,–,–,–,–,70.8% [100 µM] (inactive) and -44.8% [100 µM] (active),–,–,–
Cc1cc2nc(CC(=O)c3ccncc3)c(=O)[nH]c2cc1C,94.6% (inactive),105% (inactive),86.2% (inactive),77.2% (inactive),95.6% (inactive),98.1% (inactive),88.9% (inactive),106% (inactive),109% (inactive),–
CCNc1nnnn1CC,99.7% (inactive),109% (inactive),90.4% (inactive),106% (inactive),97.3% (inactive),101% (inactive),106% (inactive),98.7% (inactive),113% (inactive),–
CCOC(=O)C1=C(C(=O)c2ccccc2)C(c2cccc([N+](=O)[O-])c2)C(C(=O)c2ccccc2)=C(C(=O)OCC)N1,66.4% (inactive),94.3% (inactive),88.4% (inactive),79.9% (inactive),86% (inactive),95.9% (inactive),70.2% (inactive),-57.6% (active),95.6% (inactive),–
O=C1C=CC(=O)N1c1ccccc1,–,103% (inactive),–,94.1% (inactive),–,106% (inactive),93.2% (inactive),–,117% (inactive),106% (inactive)
Cc1ccc(NC2=CC(=O)C(=O)c3ccccc32)cc1,11.2% (inactive),–,-18.7% (active),15.4% (inactive),28% (inactive),-98.4% (active),-33.9% (active),0.472% (active),-23.5% (active),28.4% (inactive)
S=C(SSC(=S)N1CCOCC1)N1CCOCC1,91.2% (inactive),–,104% (inactive),58.1% (inactive),77.6% (inactive),73.2% (inactive),68.7% (inactive),78.9% (inactive),106% (inactive),111% (inactive)
CN=C(N)N/N=C(\C)c1ccc2c(c1)Cc1ccccc1-2,-81.4% (active),–,–,-82.2% (active),-20.6% (active),-100% (active),-80.2% (active),-83.9% (active),-98.4% (active),-40% (active)
Cc1oc2c(C)c3oc(=O)cc(C)c3cc2c1CCl,91.8% (inactive),–,–,82.9% (inactive),91% (inactive),77.6% (inactive),44.3% (inactive),56.6% (inactive),93.3% (inactive),81.5% (inactive)
O/N=C1\c2ccccc2-c2ccc(F)cc21,74.6% (inactive),–,91.1% (inactive),106% (inactive),89.1% (inactive),99.1% (inactive),93.8% (inactive),96.6% (inactive),111% (inactive),101% (inactive)
O=C(c1ccccc1)C(O)C(Br)(CBr)c1ccccc1 (stereo not given),86.5% (inactive),–,99.5% (inactive),81.7% (inactive),70.2% (inactive),85.6% (inactive),65.3% (inactive),46.6% (inactive),–,90.5% (inactive)
